# Test results reported in PubChem BioAssay (Tox21).
# Records with an inconclusive call do not appear. Calls of active or inactive are those of the source. Calls come from the whole dose curve; as a rule, active = well fitted cell-killing curve with a large enough effect in the repeat runs; inconclusive = weak or mixed curves, or effect the other way; inactive = no such curve, though single readings can be large or run the other way.
# Assay: qHTS assay to identify small molecule antagonists of the retinoid-related orphan receptor gamma (ROR-gamma) signaling pathway - cell viability counter screen (AID 1159520); note: nearly all actives have a fitted effect of over 50% in size
# Conditions: Tet-on RORgamma CHO cells viability, ATP luminescence, 16 h; series mostly up to 92.4 µM; activity, negative = cytotoxicity: at the top concentration
# From the text: U.S. Tox21 Program National Center for Advancing Translational Sciences [NCATS] NIH Chemical Genomics Center [NCGC] U.S. Environmental Protection Agency [EPA] National Institutes of Environmental Health Sciences [NIEHS] National Toxicology Program [NTP] U.S. Food and Drug Administration [FDA] Tox21 Assay Overview: Nuclear steroid hormone receptors are involved in many biological processes including inflammatory responses, cell proliferation, and apoptosis. Environmental factors or compounds disrupting these nuclear receptor pathways and gene expression may promote susceptibility to immunotoxicants and autoimmune diseases. One important group of these expression factors are the retinoid-related orphan receptors. To assess compounds that may interfere with the retinoid-related orphan receptor gamma (ROR-gamma) transcription factor, a cell-based luciferase assay was used. The CHO cell-based assay utilizes a TET-inducible ROR expression factor and ROR response element-LUC reporter gene. Reporter gene activity was induced using Doxycycline Hyclate and measured after 16 hr incubation. Tet-on ROR gamma CHO cells were used to screen against the Tox21 10K compound library for cytotoxicity by measuring the viability of the cells based on the quantitation of the ATP.
# Tox21 Assay Protocol Summary: Tet-on ROR gamma CHO cells were dispensed at 1,000 cells in 4 uL of culture medium per well into white wall/solid bottom 1536-well plates using a Multidrop Combi (Thermo Scientific, Waltham, MA) dispenser. Following incubation at 37 C and 5% CO2 for 4 hr, 23 nL of compounds dissolved in DMSO, positive controls or DMSO only were transferred by a Pintool station (Kalypsys, San Diego, CA) and after 2 hr incubation at 37 C, one ul of 1 uM (final concentration) of Doxycycline Hyclate was added to all the wells by using a Flying Reagent Dispenser (FRD) (Aurora Discovery, San Diego, CA). After 16 hr incubation at 37 C and 5% CO2, 5 uL of CellTiter-Glo reagent (Promega Corporation, Madison, WI) was added to each assay plate using FRD. After 30 min incubation at room temperature, luminescence was quantified on a ViewLux plate reader (Perkin Elmer, Waltham, MA).
# % is set by controls: 0 for no effect and ±100 for the full control effect.
row,Structure (SMILES),"activity, negative = cytotoxicity"
1,OC[C@@H](O)[C@H](O)[C@@H](O)[C@@H](O)CO,-0.644% (inactive)
2,O=C(Nc1cccc(C2=NCCN2)c1)Nc1cccc(C2=NCCN2)c1,4.97% [at 19 µM] (inactive)
3,O=C(O)C(=O)Nc1cccc(-c2nn[nH]n2)c1,0.374% [at 42.5 µM] (inactive)
4,C=CCOc1cc(Cl)ccc1C(=O)NCCN(CC)CC,5% [at 42.5 µM] (inactive)
5,CC(C)(C)c1ccc(C=O)cc1,2.43% (inactive)
6,CCOC(=O)CC(CC(=O)OCC)(OC(C)=O)C(=O)OCC,-4.66% (inactive)
7,O=C1OC(=O)c2cc(Oc3ccc4c(c3)C(=O)OC4=O)ccc21,2.83% (inactive)
8,C=CC(C)(O)CC/C=C(\C)CC (stereo not given),-0.0219% (inactive)
9,CC(C)=CC(C)(C)C,2.74% (inactive)
10,Nc1cc(S(=O)(=O)O)ccc1S(=O)(=O)O,3.33% (inactive)
11,O=C(COCCOCCOCC(=O)Nc1c(I)cc(I)c(C(=O)O)c1I)Nc1c(I)cc(I)c(C(=O)O)c1I,6.32% [at 42.5 µM] (inactive)
12,CCCCCCCCCCCCCCCCI,-0.188% [at 19 µM] (inactive)
13,CCCOCCOCCOCCO,-5.57% (inactive)
14,O=C(O)c1ccc(OCCN2CCCCC2)cc1,1.36% [at 42.5 µM] (inactive)
15,Cc1ncc([N+](=O)[O-])n1CC(O)CCl (stereo not given),2.34% [at 42.5 µM] (inactive)
16,Cc1cccc(Nc2ccncc2S(=O)(=O)NC(=O)NC(C)C)c1,3.37% [at 42.5 µM] (inactive)
17,CO[Si](CCCS)(OC)OC,6.18% (inactive)
18,F[Si-2](F)(F)(F)(F)F,3.16% (inactive)
19,O=C(/C=C/c1ccccc1)NCCO,-2.85% [at 42.5 µM] (inactive)
20,CCCCC(CC)C(=O)OC(C)C (stereo not given),4.13% (inactive)

row,Structure (SMILES),"activity, negative = cytotoxicity"
1,CC1CCC(C(C)(C)S)C(=O)C1 (stereo not given),3.35% (inactive)
2,CC(C)CCC(=O)CCC(C)C,5.16% (inactive)
3,O=C(O)c1ccccc1C(=O)Nc1ccc(S(=O)(=O)Nc2nccs2)cc1,1.45% [at 42.5 µM] (inactive)
4,COC(/C=C(\C)CCC=C(C)C)OC,2.42% (inactive)
5,CCCCOC(=O)C(C)OC(=O)CCC (stereo not given),5.4% (inactive)
6,O=C(O)CCNC(=O)c1ccccc1,0.716% [at 42.5 µM] (inactive)
7,C=COCCOCCOC=C,0.0105% (inactive)
8,O=[Si]=O,4.45% (inactive)
9,C[C@@H]1C[C@H]2[C@@H]3C[C@H](F)C4=CC(=O)C=C[C@]4(C)[C@@]3(F)[C@@H](O)C[C@]2(C)[C@@]1(O)C(=O)CO,1.38% [at 42.5 µM] (inactive)
10,COc1ccc(/C=N/NC(=O)c2ccncc2)cc1OC,0.419% [at 42.5 µM] (inactive)
11,O=C(c1ccc2c(c1)C(=O)OC2=O)c1ccc2c(c1)C(=O)OC2=O,4.86% (inactive)
12,COCCOCCOCCOC,-0.133% (inactive)
13,Nc1ccnc(=O)[nH]1,-0.559% (inactive)
14,NS(=O)(=O)c1ccc(Cl)c(S(N)(=O)=O)c1,-1.72% [at 42.5 µM] (inactive)
15,CC(C)COC(=O)CCCCC(=O)OCC(C)C,-4.79% (inactive)
16,SCCSCCS,5.03% (inactive)
17,NC(=O)NC(=O)Cc1ccccc1,0.769% [at 42.5 µM] (inactive)
18,CC(C)COC(=O)CC(C(=O)OCC(C)C)S(=O)(=O)O (stereo not given),0.994% (inactive)
19,Cc1cccc(NC(=S)N(C)C)c1,1.88% (inactive)
20,CC(Cl)COP(=O)(OCC(C)Cl)OCC(C)Cl (stereo not given),5.36% (inactive)
